In the library only some 3.5% were active in any assay of this set; here they are far more common.
MITF primary = human MITF inhibition, primary screen; O75030; AlphaScreen MITF homodimerization, bead proximity signal; inhibition, % at 2.6 µM; 650,000 tested, 0.91% active; AID 1259374; in the data active = inhibition above about 50%
Target sequence (O75030 whole entry, looked up): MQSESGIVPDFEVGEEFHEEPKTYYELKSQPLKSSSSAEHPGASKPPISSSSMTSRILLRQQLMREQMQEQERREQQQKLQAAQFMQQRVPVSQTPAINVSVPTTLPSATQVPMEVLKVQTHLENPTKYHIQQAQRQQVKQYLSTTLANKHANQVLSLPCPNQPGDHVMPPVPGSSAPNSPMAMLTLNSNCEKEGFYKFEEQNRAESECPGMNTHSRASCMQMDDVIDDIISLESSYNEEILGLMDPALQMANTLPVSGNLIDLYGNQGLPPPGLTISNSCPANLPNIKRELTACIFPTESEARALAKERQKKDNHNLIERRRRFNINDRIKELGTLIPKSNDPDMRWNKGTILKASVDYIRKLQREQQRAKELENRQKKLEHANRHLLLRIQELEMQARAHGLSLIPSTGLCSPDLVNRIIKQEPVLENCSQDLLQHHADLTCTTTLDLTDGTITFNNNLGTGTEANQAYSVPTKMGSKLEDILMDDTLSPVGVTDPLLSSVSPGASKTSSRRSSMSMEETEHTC
GPR151 ag = activates the human receptor GPR151. activation, % at 11.2 µM. 650,000 tested, 1% active. PathHunter beta-arrestin GPR151 cells, luminescence; in the data active = activation above about 4.9%
FBW7 activator = activators of human E3 ligase FBW7; Q969H0; AlphaScreen FBW7–phospho-cyclin E peptide binding, activator screen; normalized activity (activation), % at 26.1 µM; 650,000 tested, 0.13% active; in the data active = normalized activity above about 1.9%;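 note: purified mutant Fbw7 with reduced substrate affinity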
TEAD-YAP block = TEAD-YAP interaction inhibition. HEK-TIYL cells, TEAD-Gal4/YAP UAS-luciferase luminescence. inhibition, % at 9.12 µM. 640,000 tested, 1.4% active. AID 1259422; in the data active = inhibition above about 32%
GPR151 confirm = human GPR151 activation, confirmation screen; shares compounds with GPR151 ag; GPR151 PathHunter beta-arrestin cells, luminescence, 90 min; % of EA-reagent control over plate median; activation, % at 11.2 µM; 6,700 tested, under 10 active; AID 1508609;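 active = mean percent activation across replicates above the confirmation screen cutoff of 4.91%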
GPR119 counter = GPR119 activation, counter-screen for GPR151 activators | shares compounds with GPR151 ag | GPR119 PathHunter beta-arrestin cells, luminescence, 90 min; 0 = compound-well median, 100 = enzyme-acceptor control | activation, % at 11.2 µM | 6,700 tested, 0.3% active | AID 1508611;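 active = mean percent activation in the counterscreen above 29.09%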;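 note: counterscreen on off-target GPR119 to flag nonselective hits from the GPR151 activator screen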
Large screens that a line does not name were inactive (follow-up assays come after a bar, where shown).

Cc1n[nH]c(C)c1CCC(=O)N/N=C/c1ccc(Br)cc1	none
CCOC(=O)c1c(-c2ccc(C)cc2)csc1NC(=O)CC	GPR151 ag 5.1 | GPR151 confirm inactive | GPR119 counter inactive
CC(=O)Nc1ccc(Nc2cc(OC(C)C)nc(C)n2)cc1	none
CC1(C2CCN(C(=O)C(=O)c3ccccc3)CC2)NC(=O)N(C2Cc3ccccc3C2)C1=O (configuration not stated)	GPR151 ag 5.2 | GPR151 confirm inactive | GPR119 counter inactive
CC1CCCC(NC(=O)C2N(Cc3ccc(F)cc3)C(=O)C3C(C(=O)Nc4ccc(Cl)cc4)C4C=CC32O4)C1C (configuration not stated)	GPR151 ag 5.3 | GPR151 confirm inactive | GPR119 counter inactive
O=C(CN(Cc1ccc(F)cc1)S(=O)(=O)c1ccccc1)Nc1cccc([N+](=O)[O-])c1	GPR151 ag 5.1 | GPR151 confirm inactive | GPR119 counter inactive
Cc1cc(Nc2ccc(N3CCOCC3)cc2)nc(Nc2nccc3ccccc23)n1	GPR151 ag 5.3, TEAD-YAP block 81 | GPR151 confirm inactive | GPR119 counter inactive
Cc1ccccc1CN1CCC(N2CCC(C(=O)NCC3CCCO3)CC2)CC1 (configuration not stated)	GPR151 ag 8.4 | GPR151 confirm inactive | GPR119 counter inactive
COc1ccccc1OCCCN1C(=O)C(=O)c2cc(Br)cc(C)c21	GPR151 ag 14 | GPR151 confirm inactive | GPR119 counter inactive
O=C(O)c1c(Br)sc(-c2ccccc2)c1-c1ccccc1	GPR151 ag 7.1 | GPR151 confirm inactive | GPR119 counter inactive
COc1ccccc1-n1c(CNC(=O)c2cccs2)nnc1SCC(=O)Nc1cccc(C)c1	none
Cc1ccc(NC(=O)COc2cccc3c2CCN(Cc2cccnc2)C3=O)c(C)c1	GPR151 ag 5.4 | GPR151 confirm inactive | GPR119 counter inactive
CC(NC(=O)C1CC1)C(c1cccs1)N1CCN(c2ccccc2)CC1 (configuration not stated)	GPR151 ag 5.7 | GPR151 confirm inactive | GPR119 counter inactive
C=CCNC(=O)COc1cccc2ccccc12	none
COc1cccc(-n2nnc3c(=O)n(CC(=O)N4CCCC4)cnc32)c1	none
CNC(=O)/C(C#N)=C/c1c(Oc2ccc(F)cc2)nc2c(C)cccn2c1=O	none
Cc1cc(/C=C2\C(=O)NC(=S)N(c3ccc(F)cc3)C2=O)c(C)n1C1CC1	GPR151 ag 5.3 | GPR151 confirm inactive | GPR119 counter inactive
O=C1C(N2CCCCC2)=C(N2CCOCC2)C(=O)c2ccccc21	none
OCCCNc1ccc2ncc(-c3ccc(F)c(Cl)c3)n2n1	none
COC(=O)c1ccc2c(=O)n(CCc3ccc(OC)c(OC)c3)c(SCC(=O)Nc3ccc(C)cc3)nc2c1	none
O=C(Nc1cccnc1)c1cc2n(n1)C(C(F)(F)F)CC(c1ccc(Cl)cc1)N2 (configuration not stated)	GPR151 ag 5.0 | GPR151 confirm inactive | GPR119 counter inactive
COc1ccc(C(=O)NCCc2nnc3n2CCN(Cc2ccc(CO)o2)CC3)cc1	none
CCCCNc1nc(SCC(=O)c2ccc(O)c(O)c2)nc2ccccc12	MITF primary 55.9, GPR151 ag 5.6 | GPR151 confirm inactive | GPR119 counter inactive
Cc1ccccc1NC(=O)c1cnn2ccccc12	none
C=CCn1cnc2c(nnn2-c2cc(C)cc(C)c2)c1=O	GPR151 ag 9.4 | GPR151 confirm inactive | GPR119 counter inactive
OCCC1CN(Cc2cc(F)cc(F)c2)CCN1Cc1ccccc1F (configuration not stated)	none
COc1cc(/C=C/C(=O)OCC(=O)c2ccc(Cl)s2)ccc1O	none
CNC(=O)/C(C#N)=C/c1ccc(-c2nc3ccccc3s2)o1	GPR151 ag 5.5 | GPR151 confirm inactive | GPR119 counter inactive
Cc1csc(NC2OC(=O)c3ccccc32)n1 (configuration not stated)	none
COc1ccccc1-c1cc(C(N)=O)on1	none
CCOc1ccc(NC(=O)CN2C(=O)C(CC)SC(CC)C2=O)cc1 (configuration not stated)	GPR151 ag 5.1 | GPR151 confirm inactive | GPR119 counter inactive
COC(=O)c1ccc(/C=C2/C(=O)NN(c3ccc(C)c(C)c3)C2=O)cc1	GPR151 ag 5.2 | GPR151 confirm inactive | GPR119 counter inactive
